# The full data set covers some 8,800 targets. This sample favours those with a hit. About 0.5% of all pairs of compound and target were hits. Unmarked numbers belong to inactive results.
# Assays:
# Assay in all cases: log2 fold change, soluble protein after heating vs DMSO (PISA); higher = thermal stabilisation; K562 lysate, 10 uM; active = over 0.2 and 3.5 SD of the protein, either way, in both replicates (recomputed)
# [1] = compound: CCCS(=O)(=O)Nc1ccc(F)c(C(=O)c2c[nH]c3ncc(-c4ccc(Cl)cc4)cc23)c1F [vemurafenib]
# Outline: (§1)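 Values give the log-two fold change in thermal stability against solvent controls, from duplicates. Crude K562 extract at 1 mg/mL protein, made by dounce homogenisation in PBS pH 7.4 with 1 mM MgCl2, was treated with 10 μM compound for 30 min. After 3 min heating across 48°C-58°C, aliquots were pooled, adjusted to 0.5% NP-40 at 4°C and centrifuged at 21,000xg for 90 min. The supernatant was measured by TMTpro 16plex LC-MS/MS with channel sums equalised.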
# [2] = compound: CCCS(=O)(=O)Nc1ccc(F)c(C(=O)c2c[nH]c3ncc(Cl)cc23)c1F
# Outline: as §1
# [3] = compound: CCN(CCCOc1ccc2c(Nc3cc(CC(=O)Nc4cccc(F)c4)[nH]n3)ncnc2c1)CCOP(=O)(O)O [barasertib]
# Outline: as §1
# [4] = compound: CC[C@@H]1C(=O)N(C)c2cnc(Nc3ccc(C(=O)NC4CCN(C)CC4)cc3OC)nc2N1C1CCCC1
# Outline: as §1
# [5] = compound: CC[C@@H]1C(=O)N(C)c2cnc(Nc3ccc(C(=O)N[C@H]4CC[C@H](N5CCN(CC6CC6)CC5)CC4)cc3OC)nc2N1C(C)C [volasertib]
# Outline: as §1
# [6] = compound: CCn1c(C(=O)N(C2CC2)C2CC2)cc2c3c(ncn3C)c(Nc3cc(C)n(C)n3)nc21
# Outline: as §1
# [7] = compound: CCn1cc(-c2ccnc3[nH]c(-c4cccc(CN(C)C)c4)cc23)c(-c2ccc(NC(=O)N(C)C)cc2)n1
# Outline: as §1
# [8] = compound: CN1CCC(CNc2ccc3ncc(-c4cccc(OC(F)(F)F)c4)n3n2)CC1
# Outline: as §1
# [9] = compound: CN1CCN(CCOc2cc(OC3CCOCC3)c3c(Nc4c(Cl)ccc5c4OCO5)ncnc3c2)CC1 [saracatinib]
# Outline: as §1
# [10] = compound: CN1CCN(c2nc(C3=C(c4c[nH]c5ccccc45)C(=O)NC3=O)c3ccccc3n2)CC1 [sotrastaurin]
# Outline: as §1
# [11] = compound: CN1CC[C@H](c2c(O)cc(O)c3c(=O)cc(-c4ccccc4Cl)oc23)[C@H](O)C1 [alvocidib]
# Outline: as §1
# [12] = compound: CN1CCc2c(c3ccccc3n2Cc2ccc(C(=O)NO)cc2)C1 [Tubastatin A]
# Outline: as §1
# [13] = compound: CNC(=O)C1=CC=CC=C1NC2=NC(=NC=C2Cl)NC3=C(C=C(C=C3)N4CCOCC4)OC
# Outline: as §1
# [14] = compound: CNC(=O)c1ccc(Nc2ncc(C(F)(F)F)c(NCc3nccnc3N(C)S(C)(=O)=O)n2)cc1 [defactinib]
# Outline: as §1
# [15] = compound: CNc1nc(-c2ccc3c(N)n[nH]c3c2)cc(N2C[C@@H](C(=O)NC3CCCCC3)CC[C@H]2C)n1
# Outline: as §1
# [16] = compound: COC(=O)N[C@@H](C)CNc1nccc(-c2cn(C(C)C)nc2-c2cc(Cl)cc(NS(C)(=O)=O)c2F)n1 [encorafenib]
# Outline: as §1
# [17] = compound: COC(=O)[C@H](CCSC)NC(=O)C1=C(C=C(C=C1)NC[C@H](CS)N)C2=CC=CC=C2
# Outline: as §1
# [18] = compound: COc1cc(Nc2ncc3c(n2)-c2ccc(Cl)cc2C(c2c(F)cccc2OC)=NC3)ccc1C(=O)O [alisertib]
# Outline: as §1
# [19] = compound: COc1cc2nc(-c3cc(F)ccc3O)nc(N[C@@H]3CNC[C@H]3C(C)(C)O)c2cc1OC
# Outline: as §1
# [20] = compound: COc1cc2ncnc(Nc3ccc(F)c(Cl)c3)c2cc1OCCCN1CCOCC1 [gefitinib]
# Outline: as §1
# Sequence of UniProt Q86Y07 (Q86Y07 whole entry, looked up): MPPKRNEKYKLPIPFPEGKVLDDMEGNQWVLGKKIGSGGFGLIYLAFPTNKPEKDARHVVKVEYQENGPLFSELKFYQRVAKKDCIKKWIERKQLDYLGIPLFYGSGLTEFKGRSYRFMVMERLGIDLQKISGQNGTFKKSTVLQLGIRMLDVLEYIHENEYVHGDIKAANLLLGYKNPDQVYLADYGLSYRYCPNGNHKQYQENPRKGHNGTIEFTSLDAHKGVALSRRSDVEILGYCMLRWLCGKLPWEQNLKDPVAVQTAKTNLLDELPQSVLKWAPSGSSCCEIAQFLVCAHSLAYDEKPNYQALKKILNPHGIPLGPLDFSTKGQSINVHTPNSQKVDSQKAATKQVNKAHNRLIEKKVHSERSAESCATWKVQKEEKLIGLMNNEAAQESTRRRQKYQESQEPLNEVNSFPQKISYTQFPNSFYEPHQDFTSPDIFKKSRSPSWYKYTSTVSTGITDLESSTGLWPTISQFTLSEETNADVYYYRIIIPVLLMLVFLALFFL
# Sequence of UniProt Q9NZ43 (Q9NZ43 whole entry, looked up): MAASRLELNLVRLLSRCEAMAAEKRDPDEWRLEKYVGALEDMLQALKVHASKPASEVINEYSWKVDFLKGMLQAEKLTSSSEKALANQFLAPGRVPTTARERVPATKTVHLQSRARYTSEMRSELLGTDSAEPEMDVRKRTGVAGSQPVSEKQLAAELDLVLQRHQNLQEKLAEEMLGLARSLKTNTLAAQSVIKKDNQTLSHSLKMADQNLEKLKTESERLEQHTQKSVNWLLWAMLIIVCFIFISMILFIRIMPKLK
# Sequence of UniProt Q9UN37 (Q9UN37 whole entry, looked up): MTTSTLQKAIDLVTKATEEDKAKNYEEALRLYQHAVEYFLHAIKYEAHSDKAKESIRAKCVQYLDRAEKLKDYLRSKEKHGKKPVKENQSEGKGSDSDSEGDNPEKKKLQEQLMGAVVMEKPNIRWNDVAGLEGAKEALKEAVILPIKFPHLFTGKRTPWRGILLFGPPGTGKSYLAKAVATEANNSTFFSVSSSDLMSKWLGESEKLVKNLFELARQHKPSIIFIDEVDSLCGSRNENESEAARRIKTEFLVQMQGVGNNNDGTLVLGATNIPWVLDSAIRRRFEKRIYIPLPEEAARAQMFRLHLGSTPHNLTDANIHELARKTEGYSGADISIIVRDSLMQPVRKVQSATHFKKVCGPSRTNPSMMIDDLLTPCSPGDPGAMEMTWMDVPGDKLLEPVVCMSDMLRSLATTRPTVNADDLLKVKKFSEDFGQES
# Sequence of UniProt Q96JH7 (Q96JH7 whole entry, looked up): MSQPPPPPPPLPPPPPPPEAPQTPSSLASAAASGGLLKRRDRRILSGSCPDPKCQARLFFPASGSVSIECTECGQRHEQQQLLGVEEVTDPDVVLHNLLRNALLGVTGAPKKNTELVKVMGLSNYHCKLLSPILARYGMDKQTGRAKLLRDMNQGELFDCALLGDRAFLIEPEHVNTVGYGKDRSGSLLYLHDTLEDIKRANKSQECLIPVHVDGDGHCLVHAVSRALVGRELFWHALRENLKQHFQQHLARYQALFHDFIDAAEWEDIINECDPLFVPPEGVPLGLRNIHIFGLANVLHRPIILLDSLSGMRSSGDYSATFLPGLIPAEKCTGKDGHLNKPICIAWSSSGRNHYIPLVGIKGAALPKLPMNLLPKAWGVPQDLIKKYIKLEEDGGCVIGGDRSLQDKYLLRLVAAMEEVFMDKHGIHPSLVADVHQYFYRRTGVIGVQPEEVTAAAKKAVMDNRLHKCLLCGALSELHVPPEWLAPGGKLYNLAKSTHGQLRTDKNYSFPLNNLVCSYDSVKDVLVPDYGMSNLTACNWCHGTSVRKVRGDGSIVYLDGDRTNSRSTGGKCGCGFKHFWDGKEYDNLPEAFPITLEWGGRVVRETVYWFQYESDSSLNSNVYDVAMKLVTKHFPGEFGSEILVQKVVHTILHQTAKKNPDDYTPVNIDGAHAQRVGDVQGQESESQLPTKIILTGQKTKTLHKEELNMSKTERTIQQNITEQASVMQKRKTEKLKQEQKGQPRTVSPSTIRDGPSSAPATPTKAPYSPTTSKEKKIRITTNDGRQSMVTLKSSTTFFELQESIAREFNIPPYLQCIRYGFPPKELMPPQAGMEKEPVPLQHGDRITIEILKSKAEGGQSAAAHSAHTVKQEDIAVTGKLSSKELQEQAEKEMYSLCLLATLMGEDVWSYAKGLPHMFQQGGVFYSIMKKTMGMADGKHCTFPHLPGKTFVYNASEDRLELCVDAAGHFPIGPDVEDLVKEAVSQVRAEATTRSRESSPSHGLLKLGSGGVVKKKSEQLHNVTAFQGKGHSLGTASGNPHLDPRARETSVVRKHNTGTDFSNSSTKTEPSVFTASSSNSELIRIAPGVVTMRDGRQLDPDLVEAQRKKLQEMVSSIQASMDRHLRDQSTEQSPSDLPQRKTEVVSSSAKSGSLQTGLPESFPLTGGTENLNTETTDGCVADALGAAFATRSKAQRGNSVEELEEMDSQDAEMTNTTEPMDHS
# Sequence of UniProt O75717 (O75717 whole entry, looked up): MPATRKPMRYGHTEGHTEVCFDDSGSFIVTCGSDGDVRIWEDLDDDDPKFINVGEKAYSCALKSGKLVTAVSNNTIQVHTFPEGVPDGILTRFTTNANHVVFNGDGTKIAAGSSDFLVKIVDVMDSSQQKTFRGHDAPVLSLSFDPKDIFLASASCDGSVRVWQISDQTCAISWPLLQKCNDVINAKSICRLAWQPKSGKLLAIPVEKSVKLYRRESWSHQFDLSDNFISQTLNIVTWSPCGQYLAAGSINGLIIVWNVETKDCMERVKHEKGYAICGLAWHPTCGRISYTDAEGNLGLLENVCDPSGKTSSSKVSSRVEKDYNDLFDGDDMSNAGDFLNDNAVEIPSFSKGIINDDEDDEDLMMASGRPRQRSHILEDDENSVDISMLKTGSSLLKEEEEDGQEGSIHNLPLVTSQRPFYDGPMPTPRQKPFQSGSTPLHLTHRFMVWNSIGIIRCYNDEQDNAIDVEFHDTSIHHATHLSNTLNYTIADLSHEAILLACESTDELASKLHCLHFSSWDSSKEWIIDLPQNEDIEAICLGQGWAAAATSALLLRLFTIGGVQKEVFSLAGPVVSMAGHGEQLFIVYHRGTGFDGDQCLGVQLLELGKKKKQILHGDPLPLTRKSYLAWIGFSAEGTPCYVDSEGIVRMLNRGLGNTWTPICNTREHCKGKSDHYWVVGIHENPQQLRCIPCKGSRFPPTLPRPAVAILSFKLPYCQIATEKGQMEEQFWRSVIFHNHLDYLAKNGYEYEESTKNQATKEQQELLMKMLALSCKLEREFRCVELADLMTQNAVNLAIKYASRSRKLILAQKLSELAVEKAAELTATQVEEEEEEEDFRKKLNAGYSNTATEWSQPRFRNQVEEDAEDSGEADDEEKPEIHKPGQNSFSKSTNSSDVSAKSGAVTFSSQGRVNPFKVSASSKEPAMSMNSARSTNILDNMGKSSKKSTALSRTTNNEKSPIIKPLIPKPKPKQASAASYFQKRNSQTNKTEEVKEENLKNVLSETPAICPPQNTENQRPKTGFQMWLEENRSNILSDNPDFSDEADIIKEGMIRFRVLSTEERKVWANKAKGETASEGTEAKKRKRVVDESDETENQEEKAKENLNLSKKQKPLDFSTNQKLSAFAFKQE
# Sequence of UniProt O75152 (O75152 whole entry, looked up): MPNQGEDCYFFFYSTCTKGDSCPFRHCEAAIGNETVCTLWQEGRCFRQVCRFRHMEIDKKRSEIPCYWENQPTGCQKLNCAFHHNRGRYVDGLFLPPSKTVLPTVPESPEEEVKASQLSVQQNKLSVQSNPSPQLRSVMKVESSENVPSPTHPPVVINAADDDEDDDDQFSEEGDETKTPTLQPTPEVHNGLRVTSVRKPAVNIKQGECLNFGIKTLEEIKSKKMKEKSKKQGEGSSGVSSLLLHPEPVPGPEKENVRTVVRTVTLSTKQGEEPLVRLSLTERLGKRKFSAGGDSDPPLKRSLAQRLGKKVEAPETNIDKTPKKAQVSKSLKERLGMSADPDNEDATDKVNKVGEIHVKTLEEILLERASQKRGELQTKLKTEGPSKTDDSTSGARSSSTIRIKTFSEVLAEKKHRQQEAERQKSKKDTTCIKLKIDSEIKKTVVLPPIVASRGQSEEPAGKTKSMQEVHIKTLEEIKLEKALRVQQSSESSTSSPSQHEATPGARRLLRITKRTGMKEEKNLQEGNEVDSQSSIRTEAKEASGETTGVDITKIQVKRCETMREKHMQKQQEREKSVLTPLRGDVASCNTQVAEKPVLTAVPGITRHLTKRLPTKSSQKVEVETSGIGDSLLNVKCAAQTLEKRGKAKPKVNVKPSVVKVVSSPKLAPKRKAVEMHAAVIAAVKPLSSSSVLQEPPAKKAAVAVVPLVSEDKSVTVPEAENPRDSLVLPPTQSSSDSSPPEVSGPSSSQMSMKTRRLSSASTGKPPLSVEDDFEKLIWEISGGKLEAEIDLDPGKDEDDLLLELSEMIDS
Target,log2 fold change [1],log2 fold change [2],log2 fold change [3],log2 fold change [4],log2 fold change [5],log2 fold change [6],log2 fold change [7],log2 fold change [8],log2 fold change [9],log2 fold change [10],log2 fold change [11],log2 fold change [12],log2 fold change [13],log2 fold change [14],log2 fold change [15],log2 fold change [16],log2 fold change [17],log2 fold change [18],log2 fold change [19],log2 fold change [20]
VRK2 (UniProt Q86Y07),0.113,0.148,0.048,-0.032,-0.008,0.01,-0.104,0.182,-0.022,0.151,0.503 (active),-0.017,0.067,0.156,-0.044,-0.068,0.032,-0.033,0.008,-0.08
WDHD1 (UniProt O75717),-0.03,0.022,-0.02,-0.011,-0.026,-0.001,0.078,-0.066,0.024,0.003,0.042,-0.073,0.004,-0.002,-0.011,-0.019,0.098,-0.016,-0.003,0.015
ZC3H11A (UniProt O75152),0.104,0.084,0.055,0.03,-0.022,0,0.283,-0.182,-0.016,0.013,0.098,-0.077,0.076,-0.066,-0.023,0.045,0.078,0.019,0.09,0.034
VPS4A (UniProt Q9UN37),0.096,-0.006,0.014,-0.063,-0.09,0.054,-0.12,-0.036,0.027,0.056,-0.004,-0.16,0.025,0.01,-0.1,-0.004,0.138,0,-0.004,-0.025
USE1 (UniProt Q9NZ43),-0.071,-0.049,0.021,0.036,0.04,0.093,0.002,-0.103,-0.02,0.017,0.019,-0.054,-0.002,0.064,0.015,0.067,-0.037,-0.059,0.039,-0.026
VCPIP1 (UniProt Q96JH7),0.008,-0.04,0.051,-0.006,-0.047,0.011,-0.12,0.049,-0.03,0.035,-0.049,-0.026,-0.01,0.022,0.113,0.005,0.141,0.003,-0.006,-0.04
XPO6 (UniProt Q96QU8),0.033,0.013,0.062,-0.03,-0.058,-0.049,0.448,0.071,-0.007,0,-0.058,-0.09,-0.048,-0.025,-0.05,-0.006,0.021,0.036,0.031,0.067
WDR3 (UniProt Q9UNX4),-0.01,0.011,0.042,-0.063,-0.043,0.01,-0.024,0.019,0.002,0.062,0.008,-0.099,-0.013,0.031,-0.048,-0.008,0.046,0.03,-0.007,-0.01

# Reference: the supplement of paper PMC10849652
